From PubChem BioAssay (NCI)
The panel holds about 83,000 compounds, 20% with a hit somewhere; the sample as a whole holds those more often.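 Step 1: grow cells in 96-well plates. Step 2: add test compound at a single concentration. Step 3: incubate 48 h. Step 4: record percent growth.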 Activity calls are given as the source filed them.

tested on: SK-MEL-2 melanoma; test: NCI-60 one-dose screen, 48 h (100 = growth as untreated, 0 = no growth, -100 = all killed); conditions: 10 µM unless noted
Procedure: Growth inhibition of the SK-MEL-2 human tumor cell line is measured as a screen for anti-cancer activity. Cells are grown in 96 well plates and exposed to the test compound for 48 hours. Compounds are tested at a single concentration, which is 10^-5 M for most compounds. The reported endpoint is percent growth (GI% or GIPRCNT), where numbers from 0 - 100% represent growth inhibition, and numbers from -100% - 0 represent cell death. For example, a value of 40 represents 60% growth inhibition. A value of 0 means no net growth occurred over the course of the experiment. A value of -40 indicates 40% of cells at the beginning of the experiment died by the end of the experiment. A value of -100 means all cells are dead at the end of the experiment.
NCI-60 Human Tumor Cell Lines Screen was performed using the standard one-dose NCI protocol, which is described in more detail at https://dtp.cancer.gov/discovery_development/nci-60/default.htm.
Compounds with GIPRCNT values below 10 were considered active. Activity score was based on GIPRCNT using the following formula: […]
Score is 0 for GIPRCNT values of 100 or above, 50 for GIPRCNT values of 0, and 100 for GIPRCNT values of -100.

Row | SMILES | growth
1 | COc1cc(/C=C2\C(=O)Nc3ccc(N(C)C)cc32)cc(OC)c1OC | 61.2% (inactive)
2 | C#CC[C@@H]1C[C@]2(C)[C@H]3CC=C4[C@H]5CC(C)(C)CC[C@]5(C(=O)NCCCCN)CC[C@@]4(C)[C@]3(C)CC[C@H]2C(C)(C)[C@H]1OC(C)=O | 98.9% (inactive)
3 | O=C1OC(c2ccc(-c3ccccc3)cc2)=C/C1=C/c1c(Cl)cccc1Cl | 105% (inactive)
4 | F | -27.7% [6.87 mM] (active)
5 | CCN(CC)c1ccc2nc3c4ccccc4c(=O)cc-3n(-c3ccccc3)c2c1 | -37.2% (active)
6 | CCc1ccc(Nc2cc(C)c3ccc(O)cc3n2)cc1 | 85% (inactive)
7 | CSC(=S)N/N=C(\C)c1ccccn1 | 21.7% (inactive)
8 | CCCCCCCCCCC(C(O)c1ccccc1)N1CCCCC1 (stereo not given) | 53.8% (inactive)
9 | Cc1ccc(Nc2nc(NCCO)c3ccccc3n2)cc1C | 39.5% (inactive)
10 | Fc1cc(-c2nnc3sc(-c4ccc(Cl)cc4)nn23)c(Cl)cc1Cl | 95.7% (inactive)
11 | Cc1cc(C#Cc2ccccc2)ccc1-n1c(/C=C/c2ccc(F)cc2)nc2ccccc2c1=O | 71% (inactive)
12 | COc1cc2cc(C(=O)Nc3ccccc3)c(N)nc2cc1OC | -62% (active)
13 | CC(C)(C)NC(=O)C(OC(=O)C1CCc2cc(F)ccc2O1)c1ccccc1Cl (stereo not given) | 102% (inactive)
14 | CC1=C(C(=O)Nc2ccc(F)cc2)C(c2ccc(Cl)cc2)C2=C(CC(C)(C)CC2=O)N1 (stereo not given) | 97.5% (inactive)
15 | C/C(=N\OC(=O)Nc1ccccc1)c1ccccc1 | 111% (inactive)
16 | CC(=O)c1ccc(-n2c(-c3cc(-c4ccsc4)n[nH]3)n[nH]c2=S)cc1 | 86.9% (inactive)
17 | CC(C)COC(=O)NC(C)(C)C | 93.1% (inactive)
18 | Nc1nc(N)c2cc(CNc3ccc(Cl)c(Cl)c3)ccc2n1 | 42% (inactive)
19 | COc1cccc(CC(C)=C(c2ccc(OCCCN(C)C)cc2)c2ccc(OCCCN(C)C)cc2)c1 | -76.5% (active)
20 | COc1cc(NC(C)CCCN)c2ncccc2c1Oc1ccc(Cl)cc1 (stereo not given) | 102% (inactive)

Row | SMILES | growth
21 | O=[N+]([O-])c1cccc(N=C(Nc2cccc([N+](=O)[O-])c2)c2ccccc2)c1 | 77.9% (inactive)
22 | COc1cc(Cn2c(-c3ccccc3)cc3c2-c2oncc2CC3)cc(OC)c1OC | 31.4% (inactive)
23 | CCN(CC)CCNc1c(C)cc(CO)c(Cl)c1C | 112% (inactive)
24 | CC[C@H](Nc1nc(N)nc(N)c1Cl)c1nc2cccc(NCc3ccc(C(=O)NO)cc3)c2c(=O)n1-c1ccccc1 | 71.5% (inactive)
25 | C/C(=N\NC(=S)Nc1ccccc1)c1ccccn1 | 73.5% (inactive)
26 | O=C1c2ccccc2C(=O)c2c1oc1ccc3ccccc3c21 | 101% (inactive)
27 | Cn1c(=O)c2c3c(oc2c2ccccc21)C(=O)c1ccccc1C3=O | 92.6% (inactive)
28 | CCOC(=O)C(Nc1ccccc1)C(=O)OCC | 108% (inactive)
29 | N#CC1=C(N)Oc2nc[nH]c(=O)c2C1c1cccs1 (stereo not given) | 113% (inactive)
30 | Oc1[nH]c2ccccc2c1/C=c1/ccc2c(c1)N=C(c1ccc(C(F)(F)F)cc1)N=2 | 27.9% (inactive)
31 | O=C(c1ccccc1)N(CCCCl)C(=O)N(CCCCl)C(=O)c1ccccc1 | 103% (inactive)
32 | Brc1cccc(-n2ncc3c(Nc4ccc(-c5nnc(-c6ccccc6)o5)cc4)ncnc32)c1 | 115% (inactive)
33 | C=CCn1c(SCC(=O)Nc2ccc(/C(C)=N\O)cc2)nnc1-c1cc(-c2ccc(Cl)cc2)nc2ccccc12 | 28.5% (inactive)
34 | CN(C)c1ccc(/C=N/Nc2nnc3n2N=C(c2ccc(Cl)cc2)CS3)cc1 | 97.5% (inactive)
35 | CCCCNCC(O)c1cc(-c2ccc(C(F)(F)F)cc2)nc(-c2ccc(C(F)(F)F)cc2)c1 (stereo not given) | -67.1% (active)
36 | CCCCN(CCCC)CCC(O)c1cc2ccc(C(F)(F)F)cc2c2cc(C(F)(F)F)ccc12 (stereo not given) | 55% (inactive)
37 | Fc1ccc(-c2nnc(N3CCOCC3)c3ccccc23)cc1 | 111% (inactive)
38 | O=C1C=CC(=O)N1CO | 123% (inactive)
39 | O=C(Nc1cccc(Cl)c1)Nc1cc(C(F)(F)F)ccc1Cl | 4.93% (active)
40 | CCCCCNCCCCCNc1cc(OC)cc2cccnc12 | 99% (inactive)
